# Values joined by “and” are separate entries in the source; they are usually repeats but may differ in a detail not shown here. Identical values can stand only once. Inconclusive results are not listed. Entries that show only a call come without a potency. Active and inactive are the calls of the source. Unless noted, calls follow the shape of the dose curve; as a rule, active = well fitted curve in the direction sought with a large enough effect in the repeat runs; inconclusive = weak or mixed curves; inactive = no such curve, though single readings can be large; an effect the other way counts as inactive or inconclusive.
# Tests used:
# [1] = qHTS assay to identify small molecule agonists of the RXR signaling pathway - cell viability counter screen (AID 1159529); also: nearly all actives have a fitted effect of over 50% in size; also: potency is read from the fitted curve at half-maximal effect
# How it was run: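 Compounds dissolved in DMSO were pinned onto HEK 293T cells carrying a beta-lactamase reporter under RXR-alpha control and incubated 16 hr. Cytotoxicity was then quantified by CellTiter-Glo luminescence.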
# [2] = qHTS assay to identify small molecule antagonists of the retinoid acid receptor (RAR) signaling pathway - cell viability counter screen (AID 1159551); also: nearly all actives have a fitted effect of over 35% in size
# How it was run: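 Luminescent ATP quantitation (CellTiter-Glo) gave cell viability in C3RL4 cells exposed to test chemicals for 6 h at 37 C alongside 1 uM final retinol.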
# [3] = qHTS assay to identify small molecule agonists of the retinoic acid receptor (RAR) signaling pathway (AID 1159553); also: potency is read from the fitted curve at half-maximal effect
# How it was run: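 Luminescence from a RARE-driven luciferase reporter in C3RL4 cells served as the read-out, measured after 30 min with detection reagent at room temperature. Compounds in DMSO were applied for 6 hr at 37 C following overnight seeding.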
# [4] = qHTS assay to identify small molecule antagonists of the retinoic acid receptor (RAR) signaling pathway (AID 1159552; also: nearly all actives have a fitted effect of over 50% in size; also: potency is read from the fitted curve at half-maximal effect)
# How it was run: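 Test chemicals and DMSO controls were pin-transferred onto C3RL4 cells a day after seeding; retinol (1 uM final) followed at once. Luminescent reporter output was quantified after 6 hr of co-incubation and 30 min with detection reagent.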
# [5] = qHTS assay to identify small molecule antagonists of the estrogen related receptor (ERR) signaling pathway - cell viability counter screen (AID 1224818);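 also: series mostly up to about 46 µM; viability measured after 17.5 h of compound exposure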
# How it was run: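 Multiplexed counter screen to separate cytotoxic compounds from true ERR modulators. ERR cells received DMSO-dissolved compounds after a 6 h pre-incubation, were exposed 17.5 h at 37 C, then assayed with CellTiter-Fluor fluorescence.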
# [6] = qHTS assay to identify small molecule antagonists of the estrogen related receptor signaling pathway with the pleiotropic PPARgamma coactivator (PGC) cell viability counter screen (AID 1224822; also: potency is read from the fitted curve at half-maximal effect;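 also: viability read after 17.5 h compound exposure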)
# How it was run: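 Cells: PGC/ERR, 2,000/well, 1536-well format. Pre-incubation 6 h, 37 C/5% CO2. Compound exposure 17.5 h, 37 C. Detection: CellTiter-Fluor, 30 min, fluorescence.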
# [7] = qHTS assay to identify small molecule antagonists of the estrogen related receptor (ERR) signaling pathway (AID 1224819; also: potency is read from the fitted curve at half-maximal effect; nearly all actives have a fitted effect of over 50% in size)
# How it was run: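 Seed ERR cells 2,000/well; rest 6 h at 37 C/5% CO2; pin compounds in DMSO; incubate 18 h at 37 C; add One-Glo; wait 30 min at room temperature; measure luminescence.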
# [8] = qHTS assay to identify small molecule agonists of the estrogen related receptor (ERR) signaling pathway (AID 1224820)
# How it was run: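 ERR reporter cell line (from NTP), 2,000 cells/well, incubated 6 h before compound addition, then 18 h at 37 C. Luminescence measured 30 min after One-Glo reagent at room temperature.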
# [9] = test system: estrogen-related receptor alpha (ERRalpha) with PGC-1alpha coactivator, human; assay: qHTS assay to identify small molecule antagonists of the estrogen related receptor signaling pathway with the pleiotropic PPARgamma coactivator (PGC) (AID 1224821; calls by dose curve; also: potency is read from the fitted curve at half-maximal effect; nearly all actives have a fitted effect of over 50% in size)
# How it was run: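 PGC/ERR reporter cell line, plated 6 h before compound addition, then exposed 18 h at 37 °C. Luciferase activity read by luminescence 30 min after One-Glo addition; decrease indicates antagonism.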
# [10] = qHTS assay to identify small molecule agonists of the estrogen related receptor signaling pathway with the pleiotropic PPARgamma coactivator (PGC) (AID 1224823)
# How it was run: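 PGC/ERR reporter cells seeded 6 h, then exposed to compounds (23 nL in DMSO) for 18 h at 37 C. One-Glo luciferase luminescence read after 30 min at room temperature.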
smiles,measurement,setting,value
CC(C)N(C(=O)SC/C(Cl)=C/Cl)C(C)C,Potency,[1],inactive
same,Potency,[2],inactive
same,Potency,[3],inactive
Clc1cc(Cl)c(-c2cc(Cl)c(Cl)cc2Cl)cc1Cl,Potency,[1],inactive
same,Potency,[4],inactive
same,Potency,[3],inactive
ClSC(Cl)(Cl)Cl,Potency,[1],inactive
same,Potency,[4],inactive
same,Potency,[3],inactive
C#CC1(O)CCCCC1,Potency,[1],inactive
same,Potency,[4],inactive
same,Potency,[3],inactive
C[C@@H]1CC2=CC(=O)CC[C@@H]2[C@H]2CC[C@@]3(C)[C@@H](CC[C@]3(C)O)[C@@H]21,Potency,[1],inactive
same,Potency,[2],inactive
same,Potency,[3],inactive
O=C1C2(Cl)C3(Cl)C4(Cl)C(Cl)(Cl)C5(Cl)C3(Cl)C1(Cl)C5(Cl)C24Cl (configuration not stated),Potency,[1],24.1 µM (active) and 41.8 µM (active)
same,Potency,[4],21.3 µM (active) and 29.3 µM (active)
O=C(CCCCl)c1ccc(F)cc1,Potency,[1],inactive
same,Potency,[4],inactive
same,Potency,[3],26.6 µM (active)
O=[N+]([O-])c1cc(C(F)(F)F)c(Cl)c([N+](=O)[O-])c1Nc1ncc(C(F)(F)F)cc1Cl,Potency,[1],7.76 µM (active)
same,Potency,[4],30.6 µM (active)
O=C(N[C@H]1N=C(c2ccccc2F)c2cccc3c2N(CC3)C1=O)c1cc2ccccc2[nH]1,Potency,[1],inactive
same,Potency,[4],inactive
same,Potency,[3],inactive
Oc1ccc2[nH]cc(CCCCN3CC=C(c4ccccc4)CC3)c2c1,Potency,[1],inactive
same,Potency,[4],inactive
same,Potency,[3],inactive
O=[N+]([O-])[O-].[Tl+],Potency,[2],inactive
same,Potency,[3],inactive
O=C(NC(=O)c1c(F)cccc1F)Nc1ccc(Oc2ccc(C(F)(F)F)cc2Cl)cc1F,Potency,[2],inactive
N#Cc1c2ccccc2cc2ccccc12,Potency,[2],inactive
same,Potency,[4],inactive
same,Potency,[3],inactive
COC(=O)N(OC)c1ccccc1COc1ccn(-c2ccc(Cl)cc2)n1,Potency,[1],inactive
same,Potency,[3],inactive
Cc1c([N+](=O)[O-])cc2c(c1[N+](=O)[O-])C(C)(C)CC2(C)C,Potency,[4],inactive
same,Potency,[3],inactive
CCC(C)c1cccc(C(C)CC)c1O (configuration not stated),Potency,[1],inactive
same,Potency,[3],inactive
Cc1c([N+](=O)[O-])c(C)c([N+](=O)[O-])c(C(C)(C)C)c1[N+](=O)[O-],Potency,[2],inactive
same,Potency,[4],inactive
same,Potency,[3],inactive
c1ccc2nc(N3CCNCC3)ccc2c1,Potency,[2],inactive
same,Potency,[4],inactive
same,Potency,[3],inactive
CC(C)(C)c1ccc(OP(=O)(Oc2ccccc2)Oc2ccccc2)cc1,Potency,[2],inactive
same,Potency,[3],inactive
O=S(=O)(NS(=O)(=O)C(F)(F)F)C(F)(F)F,Potency,[2],inactive
NC1CCC(CC2CCC(N)CC2)CC1 (configuration not stated),Potency,[2],inactive
CCC(C)Nc1c([N+](=O)[O-])cc(C(C)(C)C)cc1[N+](=O)[O-] (configuration not stated),Potency,[2],inactive
same,Potency,[4],inactive
Brc1ccc(Oc2ccc(Br)cc2Br)c(Br)c1,Potency,[4],inactive
same,Potency,[3],13.7 µM (active)
CCC[CH2][Sn]([CH2]CCC)([O]C(C)=O)[O]C(C)=O,Potency,[4],0.138 µM (active)
CO/N=C(\C(=O)OC)c1ccccc1CO/N=C(\C)c1cccc(C(F)(F)F)c1,Potency,[1],inactive
same,Potency,[3],inactive
c1ccc(Nc2ccc(Nc3ccccc3)cc2)cc1,Potency,[2],inactive
same,Potency,[4],inactive
same,Potency,[3],5.43 µM (active)
CCOP(=S)(OCC)Oc1cc(C)nc(N(CC)CC)n1,Potency,[2],inactive
CCCCCCCc1ccc(O)cc1,Potency,[2],inactive
same,Potency,[4],inactive
same,Potency,[3],8.63 µM (active)
CCCCC/C=C\C/C=C\C/C=C\C/C=C\CCCC(=O)NCC(=O)O,Potency,[2],inactive
same,Potency,[4],inactive
same,Potency,[3],inactive
CCO/N=C(\CC)C1=C(O)CC(c2c(C)cc(C)cc2C)CC1=O (configuration not stated),Potency,[3],inactive
same,Potency,[5],inactive
same,Potency,[6],inactive
[O]=[Cr](=[O])([OH])[O][Cr](=[O])(=[O])[OH],Potency,[1],0.0027 µM (active)
same,Potency,[3],inactive
CCOP(=O)(OCC)Oc1nc(Cl)c(Cl)cc1Cl,Potency,[2],inactive
same,Potency,[4],inactive
same,Potency,[3],inactive
O=c1[nH]c(Cl)c(Cl)cc1Cl,Potency,[2],inactive
same,Potency,[4],inactive
same,Potency,[3],inactive
ClC1=C(Cl)[C@]2(Cl)[C@@H]3[C@H]4C[C@H]([C@@H]5O[C@H]45)[C@@H]3[C@@]1(Cl)C2(Cl)Cl,Potency,[2],inactive
same,Potency,[4],inactive
CCC(OC(C)=O)C(CC(C)NC)(c1ccccc1)c1ccccc1 (configuration not stated),Potency,[2],inactive
same,Potency,[4],30.9 µM (active)
CCOP(=S)(NC(C)C)Oc1ccccc1C(=O)OC(C)C (configuration not stated),Potency,[4],54.5 µM (active)
CC1=C2C[C@H]3[C@@H](CC=C4C[C@@H](O)CC[C@@]43C)[C@@H]2CC[C@]12O[C@@H]1C[C@H](C)CN[C@H]1[C@H]2C,Potency,[2],inactive
same,Potency,[4],inactive
same,Potency,[3],inactive
CN1CCc2cc(Cl)c(O)cc2[C@H]2c3ccccc3CC[C@@H]21,Potency,[2],inactive
N#CC(C#N)=NNc1cccc(Cl)c1,Potency,[2],inactive
same,Potency,[4],2.73 µM (active)
CCOP(=S)(OCC)SC(CCl)N1C(=O)c2ccccc2C1=O (configuration not stated),Potency,[1],inactive
same,Potency,[3],inactive
C=CCOC(=O)c1ccccc1N,Potency,[2],inactive
same,Potency,[4],inactive
same,Potency,[3],inactive
Cc1ccccc1OP(=O)(Oc1ccccc1C)Oc1ccccc1C,Potency,[2],inactive
c1cc[n+]2c(c1)-c1cccc[n+]1CC2,Potency,[1],inactive
same,Potency,[3],inactive
CSC(=O)c1c(C(F)F)nc(C(F)(F)F)c(C(=O)SC)c1CC(C)C,Potency,[3],inactive
Fc1ccc(C(OCCN2CCN(CCCc3ccccc3)CC2)c2ccc(F)cc2)cc1,Potency,[1],16.9 µM (active)
same,Potency,[7],9.08 µM (active)
same,Potency,[8],inactive
same,Potency,[9],12.8 µM (active)
same,Potency,[6],22.8 µM (active)
same,Potency,[10],inactive
Cc1cc(C2CC2)nc(Nc2ccccc2)n1,Potency,[4],inactive
same,Potency,[3],19.3 µM (active)
C#CCC1=C(C)C(OC(=O)C2C(C=C(C)C)C2(C)C)CC1=O (configuration not stated),Potency,[2],inactive
same,Potency,[3],inactive
CCCCCCC[CH2][Sn]([Cl])([Cl])[CH2]CCCCCCC,Potency,[2],inactive
same,Potency,[4],inactive
same,Potency,[3],inactive
O.O.O.O=C([O-])[C@H]([O-])[C@@H]([O-])C(=O)[O-].O=C([O-])[C@H]([O-])[C@@H]([O-])C(=O)[O-].[K+].[K+].[Sb+3].[Sb+3],Potency,[2],inactive

# From PubChem BioAssay (Tox21)
